What all share (test): DAPPL (digital affinity profiling via proximity ligation, sequencing); 10 mM Tris-HCl pH 7.5, 50 mM NaCl, 1 mM DTT, 4% glycerol, room temperature, 30 min; GST-TFs on glutathione beads, 16-mer random dsDNA library, 0.1% formaldehyde crosslink after washing; high values mean tight binding
In one test the target is T1, FLI1 (Homo sapiens, UniProt Q01543 1-452).
T1 sequence: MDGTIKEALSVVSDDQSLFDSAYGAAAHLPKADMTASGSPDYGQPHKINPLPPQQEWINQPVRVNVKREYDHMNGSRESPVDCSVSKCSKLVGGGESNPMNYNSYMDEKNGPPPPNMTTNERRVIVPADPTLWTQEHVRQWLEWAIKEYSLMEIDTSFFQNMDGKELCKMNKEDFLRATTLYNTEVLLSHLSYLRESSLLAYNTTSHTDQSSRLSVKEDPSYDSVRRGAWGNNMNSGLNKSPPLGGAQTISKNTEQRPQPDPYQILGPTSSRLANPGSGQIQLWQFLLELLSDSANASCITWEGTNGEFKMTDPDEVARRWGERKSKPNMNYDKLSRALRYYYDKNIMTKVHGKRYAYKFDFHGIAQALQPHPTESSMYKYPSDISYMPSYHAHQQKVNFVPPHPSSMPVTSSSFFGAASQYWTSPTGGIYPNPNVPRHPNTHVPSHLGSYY
As to conditions: protein: recombinant; tags: N-terminal GST; dsDNA, one strand shown. Put shortly:
(§1)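 Beads coated with glutathione captured GST-fused human transcription factors that had been expressed in yeast, and the factors were then given DNA barcodes and pooled with a tag-only sample. The pools were incubated with 200 nmole of a random double-stranded 16-mer DNA library in Tris/NaCl/DTT/glycerol buffer for 30 min at room temperature, washed, crosslinked with 0.1% formaldehyde and proximity-ligated with BsaI/T4 ligase at 37 °C for 1 h. PCR amplification and Illumina NextSeq500 sequencing came last. Binding signal is each hexamer's read frequency for a factor divided by its frequency for the tag-only sample.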

The target of the next test is T2, ELK1 (Homo sapiens, UniProt P19419 1-428).
T2 sequence: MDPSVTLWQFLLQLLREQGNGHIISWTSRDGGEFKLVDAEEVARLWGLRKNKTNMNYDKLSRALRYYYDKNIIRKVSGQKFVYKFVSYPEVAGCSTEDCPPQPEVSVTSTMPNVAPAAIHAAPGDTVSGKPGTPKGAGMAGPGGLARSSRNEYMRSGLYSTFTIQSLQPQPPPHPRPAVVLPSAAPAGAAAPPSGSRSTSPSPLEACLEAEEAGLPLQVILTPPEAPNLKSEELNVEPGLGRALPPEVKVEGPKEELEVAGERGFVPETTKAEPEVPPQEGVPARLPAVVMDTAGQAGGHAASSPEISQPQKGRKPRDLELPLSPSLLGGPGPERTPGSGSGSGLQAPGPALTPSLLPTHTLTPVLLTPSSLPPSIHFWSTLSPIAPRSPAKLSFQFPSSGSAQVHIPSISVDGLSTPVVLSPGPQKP
As to conditions: protein: recombinant; tags: N-terminal GST; dsDNA, one strand shown. In outline: as §1

The target in a further test is T3, GABPA (Homo sapiens, UniProt Q06546 1-454).
T3 sequence: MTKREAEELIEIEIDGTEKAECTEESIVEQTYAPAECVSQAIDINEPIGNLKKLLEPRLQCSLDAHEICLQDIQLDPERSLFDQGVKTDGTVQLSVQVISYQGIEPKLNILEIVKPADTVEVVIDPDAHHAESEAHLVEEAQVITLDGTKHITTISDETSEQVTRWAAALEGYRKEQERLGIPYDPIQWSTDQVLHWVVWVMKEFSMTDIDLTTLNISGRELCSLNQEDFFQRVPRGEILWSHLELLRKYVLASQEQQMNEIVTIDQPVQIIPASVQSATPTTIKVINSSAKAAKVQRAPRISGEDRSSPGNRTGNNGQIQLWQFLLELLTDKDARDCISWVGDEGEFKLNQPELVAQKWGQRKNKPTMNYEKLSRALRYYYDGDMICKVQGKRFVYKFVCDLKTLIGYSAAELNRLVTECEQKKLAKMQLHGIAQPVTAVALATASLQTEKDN
Particulars: protein: recombinant; tags: N-terminal GST; dsDNA, one strand shown. In outline: as §1

A further test addresses T4, ERG (Homo sapiens, UniProt P11308 1-479).
T4 sequence: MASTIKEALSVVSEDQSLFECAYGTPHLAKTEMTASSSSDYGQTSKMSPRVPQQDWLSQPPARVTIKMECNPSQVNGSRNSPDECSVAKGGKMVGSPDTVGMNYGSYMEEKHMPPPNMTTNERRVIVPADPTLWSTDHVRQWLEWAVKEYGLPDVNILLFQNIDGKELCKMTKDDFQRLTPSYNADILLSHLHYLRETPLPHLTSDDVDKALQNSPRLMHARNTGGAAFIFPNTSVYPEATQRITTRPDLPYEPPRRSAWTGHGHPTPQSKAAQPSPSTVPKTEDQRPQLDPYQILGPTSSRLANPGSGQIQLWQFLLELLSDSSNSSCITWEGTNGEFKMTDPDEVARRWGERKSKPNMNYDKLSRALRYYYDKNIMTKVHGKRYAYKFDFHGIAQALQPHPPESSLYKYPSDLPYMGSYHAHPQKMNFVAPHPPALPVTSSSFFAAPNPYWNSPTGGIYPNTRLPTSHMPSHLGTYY
As to conditions: protein: recombinant; tags: N-terminal GST; dsDNA, one strand shown. In outline:
as §1

A further test concerns the target ELF1 (Homo sapiens, UniProt P32519 1-619). As to conditions: protein: recombinant; tags: N-terminal GST; dsDNA, one strand shown. Put shortly: as §1
The target of a further test is T5, EHF (Homo sapiens, UniProt Q9NZC4 1-300).
T5 sequence: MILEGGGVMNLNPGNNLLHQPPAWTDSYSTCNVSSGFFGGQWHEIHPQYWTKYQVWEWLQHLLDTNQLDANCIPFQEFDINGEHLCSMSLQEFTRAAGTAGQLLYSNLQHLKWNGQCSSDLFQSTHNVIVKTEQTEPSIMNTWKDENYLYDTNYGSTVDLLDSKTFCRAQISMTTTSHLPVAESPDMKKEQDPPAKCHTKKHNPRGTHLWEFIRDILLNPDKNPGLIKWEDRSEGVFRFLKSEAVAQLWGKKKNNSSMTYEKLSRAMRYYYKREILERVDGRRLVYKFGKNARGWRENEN
Particulars: protein: recombinant; tags: N-terminal GST; dsDNA, one strand shown. In outline: as §1

Another test has as its target SPIB (Homo sapiens, UniProt Q01892 1-262). As to conditions: protein: recombinant; tags: N-terminal GST; dsDNA, one strand shown. Put shortly: as §1
The target of another test is T6, ELK3 (Homo sapiens, UniProt P41970 1-407).
T6 sequence: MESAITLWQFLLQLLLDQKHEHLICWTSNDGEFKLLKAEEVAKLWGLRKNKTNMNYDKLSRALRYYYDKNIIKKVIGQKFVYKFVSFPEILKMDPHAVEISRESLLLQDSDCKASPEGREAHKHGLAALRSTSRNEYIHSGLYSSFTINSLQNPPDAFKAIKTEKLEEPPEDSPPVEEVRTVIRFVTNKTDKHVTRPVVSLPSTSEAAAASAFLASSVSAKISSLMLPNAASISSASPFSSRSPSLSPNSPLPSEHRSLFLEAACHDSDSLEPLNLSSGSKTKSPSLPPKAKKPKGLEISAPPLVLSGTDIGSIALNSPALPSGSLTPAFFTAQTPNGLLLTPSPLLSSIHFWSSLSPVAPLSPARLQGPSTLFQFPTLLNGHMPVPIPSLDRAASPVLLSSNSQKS
Particulars: protein: recombinant; tags: N-terminal GST; dsDNA, one strand shown. Put shortly:
as §1

Another test concerns the target T7, FEV (Homo sapiens, UniProt Q99581 1-238).
T7 sequence: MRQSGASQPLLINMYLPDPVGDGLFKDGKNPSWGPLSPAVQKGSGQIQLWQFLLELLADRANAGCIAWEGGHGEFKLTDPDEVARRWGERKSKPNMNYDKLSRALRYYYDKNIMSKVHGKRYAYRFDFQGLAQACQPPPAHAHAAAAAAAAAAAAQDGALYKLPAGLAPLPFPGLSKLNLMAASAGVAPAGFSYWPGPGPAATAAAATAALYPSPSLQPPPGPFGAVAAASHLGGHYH
Particulars: protein: recombinant; tags: N-terminal GST; dsDNA, one strand shown. In outline:
as §1

Another test concerns the target ETV5 (Homo sapiens, UniProt P41161 1-510). Particulars: protein: recombinant; tags: N-terminal GST; dsDNA, one strand shown. Put shortly: as §1
For another test, the target named is HSF1 (Homo sapiens, UniProt Q00613 1-529). As to conditions: protein: recombinant; tags: N-terminal GST; chain copies: 3; dsDNA, one strand shown. Put shortly: as §1
In a further test the target is T8, SPIC (Homo sapiens, UniProt Q8N5J4 1-248).
T8 sequence: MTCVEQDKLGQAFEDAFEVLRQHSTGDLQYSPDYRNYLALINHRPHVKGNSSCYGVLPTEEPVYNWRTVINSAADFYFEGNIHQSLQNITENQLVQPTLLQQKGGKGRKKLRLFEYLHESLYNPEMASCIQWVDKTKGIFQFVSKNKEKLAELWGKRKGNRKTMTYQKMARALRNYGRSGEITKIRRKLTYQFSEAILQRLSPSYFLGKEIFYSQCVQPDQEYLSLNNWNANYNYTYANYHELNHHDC
Particulars: protein: recombinant; tags: N-terminal GST; dsDNA, one strand shown. In outline:
as §1

A further test concerns the target T9, ELK4 (Homo sapiens, UniProt P28324-2 1-405).
T9 sequence: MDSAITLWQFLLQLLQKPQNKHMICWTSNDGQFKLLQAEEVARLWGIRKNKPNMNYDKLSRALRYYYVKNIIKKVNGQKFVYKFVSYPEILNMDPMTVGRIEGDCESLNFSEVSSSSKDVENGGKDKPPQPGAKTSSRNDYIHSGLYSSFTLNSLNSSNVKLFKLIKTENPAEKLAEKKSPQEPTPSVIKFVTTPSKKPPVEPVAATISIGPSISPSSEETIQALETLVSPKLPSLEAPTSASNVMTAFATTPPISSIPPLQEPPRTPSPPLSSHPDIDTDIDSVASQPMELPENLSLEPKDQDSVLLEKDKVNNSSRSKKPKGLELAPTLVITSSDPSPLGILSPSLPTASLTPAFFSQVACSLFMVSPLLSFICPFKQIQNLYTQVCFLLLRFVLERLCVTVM
Particulars: protein: recombinant; tags: N-terminal GST; dsDNA, one strand shown. In outline:
as §1

Another test concerns the target T10, ETV2 (Homo sapiens, UniProt O00321 1-342).
T10 sequence: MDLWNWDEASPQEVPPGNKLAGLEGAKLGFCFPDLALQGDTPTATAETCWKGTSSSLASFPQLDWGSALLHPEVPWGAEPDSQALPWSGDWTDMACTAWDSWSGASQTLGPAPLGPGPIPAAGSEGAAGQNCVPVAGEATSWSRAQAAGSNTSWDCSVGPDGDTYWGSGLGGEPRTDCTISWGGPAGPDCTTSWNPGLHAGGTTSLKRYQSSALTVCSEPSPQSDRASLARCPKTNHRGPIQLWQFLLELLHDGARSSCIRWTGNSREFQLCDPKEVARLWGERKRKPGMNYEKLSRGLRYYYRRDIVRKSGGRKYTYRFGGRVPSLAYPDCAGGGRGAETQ
Particulars: protein: recombinant; tags: N-terminal GST; dsDNA, one strand shown. In outline:
as §1

A further test addresses T11, ELF3 (Homo sapiens, UniProt P78545 1-371).
T11 sequence: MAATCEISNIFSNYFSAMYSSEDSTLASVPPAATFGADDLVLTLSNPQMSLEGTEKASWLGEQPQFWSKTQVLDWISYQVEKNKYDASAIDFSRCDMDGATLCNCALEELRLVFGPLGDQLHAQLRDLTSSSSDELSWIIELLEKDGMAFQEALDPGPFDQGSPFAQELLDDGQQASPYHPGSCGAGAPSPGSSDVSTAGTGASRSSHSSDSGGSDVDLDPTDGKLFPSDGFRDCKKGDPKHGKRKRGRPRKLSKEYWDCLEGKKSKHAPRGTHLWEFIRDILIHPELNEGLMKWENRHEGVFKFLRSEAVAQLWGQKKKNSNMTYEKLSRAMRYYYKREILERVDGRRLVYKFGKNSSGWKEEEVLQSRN
Particulars: protein: recombinant; tags: N-terminal GST; dsDNA, one strand shown. In outline:
as §1

The target of a further test is ETV1 (Homo sapiens, UniProt P50549 1-477). Particulars: protein: recombinant; tags: N-terminal GST; dsDNA, one strand shown. In outline: as §1
Chain of ETV1 (P50549 whole entry): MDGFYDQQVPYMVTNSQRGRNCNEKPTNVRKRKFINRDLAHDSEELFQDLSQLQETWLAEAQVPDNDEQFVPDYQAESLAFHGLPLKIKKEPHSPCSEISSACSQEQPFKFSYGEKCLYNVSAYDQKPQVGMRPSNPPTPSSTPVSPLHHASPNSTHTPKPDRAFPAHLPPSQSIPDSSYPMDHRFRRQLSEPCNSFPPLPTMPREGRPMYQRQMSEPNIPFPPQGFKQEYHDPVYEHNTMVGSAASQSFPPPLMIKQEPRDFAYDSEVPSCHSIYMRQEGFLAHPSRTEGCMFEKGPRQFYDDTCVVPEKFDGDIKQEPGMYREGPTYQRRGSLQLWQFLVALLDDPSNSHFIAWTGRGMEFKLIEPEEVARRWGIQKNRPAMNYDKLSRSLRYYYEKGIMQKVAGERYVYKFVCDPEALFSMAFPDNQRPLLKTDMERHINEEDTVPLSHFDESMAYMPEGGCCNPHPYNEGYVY

Chain of ETV5 (P41161 whole entry): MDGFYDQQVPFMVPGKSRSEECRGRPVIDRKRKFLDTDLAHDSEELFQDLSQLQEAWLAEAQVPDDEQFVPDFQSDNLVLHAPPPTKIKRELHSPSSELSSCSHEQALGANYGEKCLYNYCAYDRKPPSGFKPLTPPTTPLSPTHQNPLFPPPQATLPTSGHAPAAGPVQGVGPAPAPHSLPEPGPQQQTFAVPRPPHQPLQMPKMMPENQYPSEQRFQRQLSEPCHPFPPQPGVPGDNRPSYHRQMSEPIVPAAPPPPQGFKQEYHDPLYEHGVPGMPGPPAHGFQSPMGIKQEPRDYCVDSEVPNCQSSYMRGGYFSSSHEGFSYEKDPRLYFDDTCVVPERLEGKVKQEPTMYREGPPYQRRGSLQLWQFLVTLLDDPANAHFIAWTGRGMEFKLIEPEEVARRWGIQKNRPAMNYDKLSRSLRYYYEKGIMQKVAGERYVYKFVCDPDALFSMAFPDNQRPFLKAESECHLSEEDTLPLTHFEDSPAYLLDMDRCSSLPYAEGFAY
Chain of ELF1 (P32519 whole entry): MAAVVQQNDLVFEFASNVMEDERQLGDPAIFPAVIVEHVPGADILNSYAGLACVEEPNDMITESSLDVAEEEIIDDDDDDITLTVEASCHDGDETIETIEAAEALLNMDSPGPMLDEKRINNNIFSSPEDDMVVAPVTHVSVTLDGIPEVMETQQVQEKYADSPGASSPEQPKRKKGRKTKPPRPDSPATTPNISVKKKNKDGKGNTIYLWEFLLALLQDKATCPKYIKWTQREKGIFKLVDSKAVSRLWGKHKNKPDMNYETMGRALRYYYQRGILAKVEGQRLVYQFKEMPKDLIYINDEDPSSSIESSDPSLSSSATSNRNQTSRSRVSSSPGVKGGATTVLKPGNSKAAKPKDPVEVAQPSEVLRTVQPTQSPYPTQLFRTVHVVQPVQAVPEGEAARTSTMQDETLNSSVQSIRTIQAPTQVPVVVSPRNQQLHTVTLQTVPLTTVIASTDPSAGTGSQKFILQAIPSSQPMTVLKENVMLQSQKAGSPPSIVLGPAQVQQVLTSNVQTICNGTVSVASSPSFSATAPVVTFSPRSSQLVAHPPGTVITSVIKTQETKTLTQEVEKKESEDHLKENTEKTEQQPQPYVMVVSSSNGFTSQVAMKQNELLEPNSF
Chain of HSF1 (Q00613 whole entry): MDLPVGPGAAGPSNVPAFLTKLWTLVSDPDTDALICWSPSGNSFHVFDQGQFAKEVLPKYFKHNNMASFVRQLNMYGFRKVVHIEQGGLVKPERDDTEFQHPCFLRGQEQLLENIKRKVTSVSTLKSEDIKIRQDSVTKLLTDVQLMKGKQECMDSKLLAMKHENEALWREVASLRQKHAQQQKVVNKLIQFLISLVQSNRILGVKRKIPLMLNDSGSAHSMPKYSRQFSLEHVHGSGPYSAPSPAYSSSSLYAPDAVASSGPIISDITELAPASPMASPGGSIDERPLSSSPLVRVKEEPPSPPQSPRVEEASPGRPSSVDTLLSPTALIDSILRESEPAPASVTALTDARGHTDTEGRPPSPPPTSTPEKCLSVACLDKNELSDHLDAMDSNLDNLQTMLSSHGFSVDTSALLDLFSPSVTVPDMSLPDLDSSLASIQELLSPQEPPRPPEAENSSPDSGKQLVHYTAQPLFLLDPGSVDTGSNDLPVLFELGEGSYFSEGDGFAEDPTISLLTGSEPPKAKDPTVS
Chain of SPIB (Q01892 whole entry): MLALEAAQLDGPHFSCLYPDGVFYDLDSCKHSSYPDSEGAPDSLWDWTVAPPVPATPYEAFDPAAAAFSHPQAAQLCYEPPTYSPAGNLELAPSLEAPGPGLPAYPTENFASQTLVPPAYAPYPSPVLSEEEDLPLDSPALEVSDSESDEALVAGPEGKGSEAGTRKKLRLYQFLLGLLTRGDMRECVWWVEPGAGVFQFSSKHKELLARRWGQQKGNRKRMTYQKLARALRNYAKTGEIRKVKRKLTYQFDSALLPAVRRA

Consider TCGCGC, for which the binding signal with FLI1 is 1.08 fold enrichment (6-mer frequency, TF over GST control); with ELK1, 1.04 fold enrichment (6-mer frequency, TF over GST control); in the test with GABPA it was 1.18 fold enrichment (6-mer frequency, TF over GST control); with ERG it was 1.08 fold enrichment (6-mer frequency, TF over GST control); with ELF1, 1.07 fold enrichment (6-mer frequency, TF over GST control); with EHF it was 1.13 fold enrichment (6-mer frequency, TF over GST control). For the same sequence, the binding signal with SPIB is 1.08 fold enrichment (6-mer frequency, TF over GST control); with ELK3, 1.03 fold enrichment (6-mer frequency, TF over GST control); with FEV, 1.03 fold enrichment (6-mer frequency, TF over GST control); in the test with ETV5, 1.02 fold enrichment (6-mer frequency, TF over GST control); with HSF1, 1.1 fold enrichment (6-mer frequency, TF over GST control); with SPIC it was 1.25 fold enrichment (6-mer frequency, TF over GST control). In addition, the binding signal was 1.03 fold enrichment (6-mer frequency, TF over GST control) in the test with ELK4; 1.08 fold enrichment (6-mer frequency, TF over GST control) with ETV2; 1.05 fold enrichment (6-mer frequency, TF over GST control) in the test with ELF3; 1.13 fold enrichment (6-mer frequency, TF over GST control) in the test with ETV1.

These data come from PMC7862700, “An all-to-all approach to the identification of sequence-specific readers for epigenetic DNA modifications on cytosine”.
